These results are taken from PubChem BioAssay.

Test [1] in a line: inhibitors of TNFa-induced NFkB p65 translocation, primary screen, imaging, HUVEC, MLSMR starter and 10KST1 sets (AID 438).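 Further: compound added about 3h40 before a 20 min TNFalpha stimulation.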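 On inhibition: signal is the nuclear over cytoplasmic p65 intensity ratio per well.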 The settings on record: HUVEC TNFa-induced p65 nuclear translocation; cell count: measured here: nuclei count (cytotoxicity indicator), at 2.08 µM; inhibition: at 2 µM, stronger effect = higher value, 0% TNFa-plus-vehicle, 100% no-TNFa wells.
Test [2] is described as follows: reduction of polyQ htt aggregates in cells – imaging, exon1htt(103Q)mCFP cells, high-content imaging, primary screen (AID 483;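 active means visual image review flags a hit and inhibition of aggregation exceeds 20%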;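 further: compound exposure lasted 3 days before fixation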;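 on nuclei count: percent of the per-plate median nuclei count of sample wells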). The settings on record: exon1htt(103Q)mCFP cell line, aggregate imaging, at 2 µM; inhibition of aggregation: stronger effect = higher value; nuclei count: measured here: cell count, toxicity.
The nature of test [3]: endothelial E-selectin expression blockers – imaging, HUVEC, immunofluorescence, MLSMR starter and 10KST1 sets, primary screen (AID 487;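 active means visually confirmed hit in the image check and inhibition above 20%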;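 on inhibition: signal is fraction of cell area covered by stained E-selectin grains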;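 on nuclei count: 100% = median nuclei count of all wells on the same plate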). As to conditions: HUVEC TNFalpha-induced E-selectin immunofluorescence imaging, at 2 µM; inhibition: stronger effect = higher value; nuclei count: measured here: cell number, toxicity.
The target in test [4] is Voltage-gated potassium channel subunit beta-2 (Rattus norvegicus) (UniProt P62483). As to the kind of experiment: inhibitors of rat Kvbeta2 reductase activity – biochemical, NADPH fluorescence, primary screen (AID 622;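 active means fluorescence slope higher than the sample average by over 3 SD, cut at about -0.22 in these data, passing the limit was not always enough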;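 further: slope of raw intensity against log time taken from 70 to 1610 s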). The settings on record: recombinant KvBeta, 4-cyanobenzaldehyde reduction, at 10 µM, stronger effect = higher value.
For test [5] the target is unchanged. As to the kind of experiment: enhancers of rat Kvbeta2 NADPH turnover – biochemical, NADPH fluorescence, primary screen (AID 623;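 active means NADPH fluorescence slope more negative than the mean of all samples by about 3 SD, 99.7% confidence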;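 further: fluorescence intensity change per second fitted from 20 to 320 s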). As to conditions: Recombinant KvBeta, NADPH fluorescence decrease slope, 10 min; at 10 µM; stronger effect = lower value.
For test [6], the target named is Alpha-2C adrenergic receptor (Homo sapiens) (UniProt P18825). Description: compounds altering alpha2C-coupled GIRK flux – cell-based, HEK293 alpha2C/GIRK1/2, thallium flux, primary screen (AID 624;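 active means fluorescence slope after compound addition differing from the mean of all screened samples at 99.7% confidence, in either direction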;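 further: slope of fluorescence ratio to pre-addition baseline per second over 15 to 24 s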). As to conditions: thallium flux BTC fluorescence, at 10 µM, actives lie on both sides.
The nature of test [7]: blockers of RIG-like receptor reporter activation – cell-based, Sendai virus stimulus, luciferase, 10K MLSCN set, TLR/RLR signaling modifier project, primary screen (AID 602276;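 active means inhibition at or above 50% at 10 µM; inactive means inhibition below 50%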;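 further: firefly luciferase from ISG56 promoter only with Renilla not read in this screen; 0% = Sendai virus plus DMSO and 100% = medium plus DMSO without virus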). As to conditions: HEK293 RL24 IRF3 luciferase reporter, at 10 µM, stronger effect = higher value. A general note: A reporter such as luciferase makes a cellular process visible.
Test [8] can be described thus: TLR3 IRF3 reporter activation blockers – cell-based, poly I:C stimulus, luciferase, 10K MLSCN set, primary screen (AID 602277;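 active means inhibition of the reporter signal at or above 50%; inactive means inhibition below 50%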). As to conditions: HEK293-TLR3 RL24 IRF3 luciferase reporter, at 10 µM, stronger effect = higher value.

Activity calls are given as the source filed them.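 How the source made its calls, unless noted: active means inhibition above 20% together with a positive visual image hit; inconclusive means visual image hit but inhibition not above 20%; inactive means no visual image hit.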

Sequence of Alpha-2C adrenergic receptor (Homo sapiens) (P18825 whole entry, looked up): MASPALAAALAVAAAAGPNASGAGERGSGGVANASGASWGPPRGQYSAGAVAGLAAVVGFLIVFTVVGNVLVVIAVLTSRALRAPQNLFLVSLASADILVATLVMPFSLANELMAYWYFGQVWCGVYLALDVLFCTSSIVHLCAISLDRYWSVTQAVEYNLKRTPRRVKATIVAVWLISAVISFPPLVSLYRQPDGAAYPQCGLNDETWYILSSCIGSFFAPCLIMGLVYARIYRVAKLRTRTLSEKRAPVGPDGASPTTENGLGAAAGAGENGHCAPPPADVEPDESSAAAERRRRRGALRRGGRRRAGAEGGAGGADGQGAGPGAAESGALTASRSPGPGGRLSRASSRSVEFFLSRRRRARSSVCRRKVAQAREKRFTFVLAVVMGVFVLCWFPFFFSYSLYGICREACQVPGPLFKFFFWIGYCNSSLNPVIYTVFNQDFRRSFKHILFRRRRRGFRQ
Sequence of Voltage-gated potassium channel subunit beta-2 (Rattus norvegicus) (P62483 whole entry, looked up): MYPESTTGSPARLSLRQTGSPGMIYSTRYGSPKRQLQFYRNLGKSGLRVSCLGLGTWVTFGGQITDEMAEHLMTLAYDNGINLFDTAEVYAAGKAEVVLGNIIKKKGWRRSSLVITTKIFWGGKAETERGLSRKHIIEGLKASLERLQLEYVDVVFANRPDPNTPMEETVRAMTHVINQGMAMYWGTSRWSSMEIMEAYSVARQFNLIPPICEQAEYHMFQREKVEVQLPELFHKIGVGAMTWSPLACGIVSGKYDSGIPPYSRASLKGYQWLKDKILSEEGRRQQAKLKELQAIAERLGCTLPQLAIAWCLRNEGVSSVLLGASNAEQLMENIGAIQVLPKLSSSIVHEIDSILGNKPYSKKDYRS

As usually defined, the inhibition is the drop in the measured response relative to a control, in per cent. On to `CCOc1cc(C(=O)NCc2nnc(SCC(=O)OC)n2C)cc(OCC)c1OCC`, for which the cell count in test [1] worked out at 291. Also, the inhibition in test [1] is 10% (inactive); in test [3], 1.2% (inactive); in test [7], 10.7% (inactive); in test [8] it was 16% (inactive). Further, in test [2], the inhibition of aggregation is 17% (inactive). For the same compound, the values for the nuclei count in test [2] and in test [3] were 55.3% and 101%, respectively. In addition, the fluorescence slope in test [4] was -0.337 (inactive). For the same compound, in test [5], the NADPH fluorescence slope was -1.2e-05 (inactive). In test [6], the slope is 0.00327 (inactive).
As to `Clc1ccc2c(c1)[C@H]1OCC[C@H]1[C@@H](c1ccco1)N2`, the cell count in test [1] turned out to be 824. Moreover, the inhibition was 5.5% (inactive) in test [1], -101% (inactive) in test [3], -42.9% (inactive) in test [7] and -122% (inactive) in test [8]. The inhibition of aggregation in test [2] was -3.2% (inactive). The nuclei count in test [2] is 98.8%; in test [3] it was 125%. For the same compound, the fluorescence slope in test [4] is -0.572 (inactive). Also, in test [5], the NADPH fluorescence slope is -3.2e-05 (inactive). In addition, the slope in test [6] was 0.00552 (inactive).
On to `O=C(O)CCn1c(=O)c2ccccc2c2ccccc2c1=O`, for which the cell count in test [1] worked out at 557. For the same compound, the inhibition in test [1] was 1% (inactive); in test [3], 10.2% (inactive); in test [7], -4.94% (inactive); in test [8], -9.95% (inactive). For the same compound, the inhibition of aggregation in test [2] was -13.6% (inactive). Further, the values for the nuclei count in test [2] and in test [3] were 118% and 101%, respectively. Further, the fluorescence slope in test [4] was -0.537 (inactive). Moreover, in test [5], the NADPH fluorescence slope is 7e-06 (inactive). In addition, the slope in test [6] was 0.00528 (inactive).
For `O=C(CSc1nnc(C2CC2)n1Cc1ccccc1)c1ccc(S(=O)(=O)N2CCOCC2)cc1`, the cell count in test [1] turned out to be 426. Besides, the inhibition was 15.8% (inactive) in test [1], -55.3% (inactive) in test [3], 13.7% (inactive) in test [7] and 24% (inactive) in test [8]. Moreover, the inhibition of aggregation in test [2] was 1.1% (inactive). Further, the figures for the nuclei count in test [2] and in test [3] were 96.7% and 112%, respectively. The fluorescence slope in test [4] is -0.412 (inactive). In addition, the NADPH fluorescence slope in test [5] was -0.000138 (inactive). Besides, the slope in test [6] is 0.00543 (inactive).
Consider `O=C1c2ccccc2C(Nc2ccc(-c3nc4ccccc4[nH]3)cc2)N1Cc1ccco1` (centres undefined), for which, in test [1], the cell count was determined as 701. Besides, the inhibition was -6.8% (inactive) in test [1], -26.7% (inactive) in test [3], -24% (inactive) in test [7] and -47.4% (inactive) in test [8]. Also, the inhibition of aggregation in test [2] was -10.2% (inactive). Further, the nuclei count in test [2] was determined as 87.9%; in test [3] it was 108%. Moreover, in test [4], the fluorescence slope was -0.589 (inactive). For the same compound, the NADPH fluorescence slope in test [5] was -2e-06 (inactive). The slope in test [6] was 0.00641 (inactive).
On to `O=C(Cn1nnc(-c2ccccc2)n1)Nc1ccccc1N1CCOCC1`, for which the cell count in test [1] was found to be 584. For the same compound, the inhibition in test [1] is 3% (inactive); in test [3] it was -16% (inactive); in test [7] it was 14.7% (inactive); in test [8], 14.8% (inactive). For the same compound, the inhibition of aggregation in test [2] is 5.4% (inactive). Moreover, the values for the nuclei count in test [2] and in test [3] were 63.9% and 107%, respectively. Further, in test [4], the fluorescence slope is -0.602 (inactive). For the same compound, in test [5], the NADPH fluorescence slope is 2.3e-05 (inactive). Also, in test [6], the slope is 0.0042 (inactive).
`O=C(Nc1ccccn1)N1CCOCC1`: the cell count in test [1] amounted to 319. Moreover, the inhibition in test [1] is 9.3% (inactive); in test [3], -70.8% (inactive); in test [7] it was 1.79% (inactive); in test [8], 0.112% (inactive). For the same compound, the inhibition of aggregation in test [2] is 10.6% (inactive). The nuclei count in test [2] was determined as 95.2%; in test [3] it was 114%. Further, in test [4], the fluorescence slope was -0.303 (inactive). Further, the NADPH fluorescence slope in test [5] was -5e-05 (inactive). In addition, the slope in test [6] is 0.00596 (inactive).
On to `O=C(c1ccco1)N1CCN(CC2CC3C=CC2C3)CC1` (centres undefined), for which the cell count in test [1] is 269. The inhibition was -10.4% (inactive) in test [1], -30.7% (inactive) in test [3], -7.24% (inactive) in test [7] and -20% (inactive) in test [8]. Besides, in test [2], the inhibition of aggregation is -30.9% (inactive). Moreover, the results for the nuclei count in test [2] and in test [3] were 7.7% and 106%, respectively. Moreover, in test [4], the fluorescence slope is -0.509 (inactive). The NADPH fluorescence slope in test [5] was 2.8e-05 (inactive). Further, in test [6], the slope was 0.00614 (inactive).
`CC1CCN(C(=O)CN2C(=O)C(C)(C)Oc3ccc(C(=O)NC4CCCC4)cc32)CC1`: the cell count in test [1] is 458. The inhibition in test [1] is 0.3% (inactive); in test [3] it was -83.6% (inactive); in test [7], -6.8% (inactive); in test [8], 14.6% (inactive). The inhibition of aggregation in test [2] was -4.6% (inactive). The nuclei count came to 84.4% in test [2] and 117% in test [3]. In test [4], the fluorescence slope is -0.503 (inactive). In test [5], the NADPH fluorescence slope is -1.2e-05 (inactive). Also, the slope in test [6] was 0.00666 (inactive).
Regarding `Cc1ccc(CNc2cc(-c3nn4c(C)nnc4s3)ccc2C)s1`, the cell count in test [1] came out at 679. Further, the inhibition in test [1] was 8.6% (inactive); in test [3], -76.3% (inactive); in test [7], 5.73% (inactive); in test [8] it was 13.7% (inactive). For the same compound, the inhibition of aggregation in test [2] is -34.9% (inactive). Moreover, the nuclei count was 2.1% in test [2] and 102% in test [3]. Further, the fluorescence slope in test [4] was -0.444 (inactive). The NADPH fluorescence slope in test [5] was -1.1e-05 (inactive). In test [6], the slope is 0.00646 (inactive).
Take `Cc1cc(C)n(-c2nc(C)nc3sc4c(c23)CCC(C)C4)n1` (centres undefined): the cell count in test [1] came to 564. The inhibition in test [1] was -8.4% (inactive); in test [3], -88% (inactive); in test [7], -1.01% (inactive); in test [8], 32.1% (inactive). Further, the inhibition of aggregation in test [2] was -2% (inactive). The results for the nuclei count in test [2] and in test [3] were 93.8% and 121%, respectively. The fluorescence slope in test [4] is -0.465 (inactive). For the same compound, the NADPH fluorescence slope in test [5] is 5.5e-06 (inactive). Also, in test [6], the slope is 0.00248 (inactive).
For `Cc1nn(CC(O)Cn2c3c(c4ccccc42)CCN(C)C3=O)c(C)c1Br` (centres undefined), the cell count in test [1] worked out at 363. The inhibition is -4.7% (inactive) in test [1], 45.5% (inactive) in test [3], 21.6% (inactive) in test [7] and 21.9% (inactive) in test [8]. Moreover, the inhibition of aggregation in test [2] was 10.5% (inactive). Further, the nuclei count in test [2] amounted to 101%; in test [3], 75.2%. Also, the fluorescence slope in test [4] is -0.427 (inactive). Moreover, the NADPH fluorescence slope in test [5] was -3e-05 (inactive). For the same compound, the slope in test [6] is 0.00532 (inactive).
As for `O=C(CCNS(=O)(=O)c1cccc2nsnc12)NCc1cccs1`, the cell count in test [1] came out at 623. Further, the inhibition in test [1] was -21% (inactive); in test [3] it was -34.5% (inactive); in test [7] it was 17.1% (inactive); in test [8], 19% (inactive). The inhibition of aggregation in test [2] is -17.4% (inactive). Also, the nuclei count stood at 101% in test [2] and 118% in test [3]. Besides, the fluorescence slope in test [4] is -0.508 (inactive). Moreover, the NADPH fluorescence slope in test [5] is -0.000109 (inactive). Besides, the slope in test [6] is 0.00523 (inactive).
For `CC(C)OC(=O)c1cc(=O)[nH]c2ccccc12`, the cell count in test [1] worked out at 267. Moreover, the inhibition in test [1] was 14% (inactive); in test [3] it was -4.6% (inactive); in test [7], 12.2% (inactive); in test [8] it was 9.33% (inactive). In addition, the inhibition of aggregation in test [2] was 5.3% (inactive). The figures for the nuclei count in test [2] and in test [3] were 94% and 92.6%, respectively. Also, the fluorescence slope in test [4] is -0.556 (inactive). Also, the NADPH fluorescence slope in test [5] was 3e-05 (inactive). Further, in test [6], the slope was 0.00572 (inactive).
